Data reported in the supplement of paper PMC10849652.
Of roughly 7,900 targets only a part is listed; those with a hit were picked by preference. About 0.6% of all pairs of compound and target were hits.

How the values were obtained:
Test in all cases: log2 fold change, soluble protein after heating vs DMSO (PISA); higher = thermal stabilisation; K562 cells, 10 uM, 30 min; active = over 0.2 and 3.5 SD of the protein, either way, in both replicates (recomputed)
[1] = compound: C1=CC=C(C=C1)[C@H](COC2=CC3=C(C=C2)NC(=O)N3)NC(=O)C4=CC=CN(C4=O)CC5=CC(=C(C=C5)F)F
Summary of the method: (§1)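 Thermal stability values are relative to control samples and come from duplicates. They are expressed as log2 fold changes. For measurement, K562 cells (2×10^6 cells/mL) received 10 μM compound for 30 min, and aliquots were heated for 3 min over 48°C-58°C, pooled, and extracted at 4°C in PBS with 0.5% NP-40. Soluble protein, the supernatant after 21,000xg for 90 min, was quantified by TMTpro 16plex LC-MS/MS with equalised channel sums.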

[2] = compound: CC1=C(SC2=C1C(=N[C@H](C3=NN=C(N32)C)CC(=O)N)C4=CC=C(C=C4)Cl)C
Summary of the method: as §1

[3] = compound: CC1=C2C(=CC=C1)N=C(N(C2=O)C3=CC=CC=C3C)CN4C=NC5=C(N=CN=C54)N
Summary of the method: as §1

[4] = compound: Cc1sc2c(c1C)C(c1ccc(Cl)cc1)=N[C@@H](CC(=O)OC(C)(C)C)c1nnc(C)n1-2
Summary of the method: as §1

[5] = compound: c1ccc([C@@H]2C[C@H]2NC2CCNCC2)cc1
Summary of the method: as §1

Measured: log2 fold change

REL (UniProt Q04864)
Chain of UniProt Q04864 (Q04864 whole entry, looked up): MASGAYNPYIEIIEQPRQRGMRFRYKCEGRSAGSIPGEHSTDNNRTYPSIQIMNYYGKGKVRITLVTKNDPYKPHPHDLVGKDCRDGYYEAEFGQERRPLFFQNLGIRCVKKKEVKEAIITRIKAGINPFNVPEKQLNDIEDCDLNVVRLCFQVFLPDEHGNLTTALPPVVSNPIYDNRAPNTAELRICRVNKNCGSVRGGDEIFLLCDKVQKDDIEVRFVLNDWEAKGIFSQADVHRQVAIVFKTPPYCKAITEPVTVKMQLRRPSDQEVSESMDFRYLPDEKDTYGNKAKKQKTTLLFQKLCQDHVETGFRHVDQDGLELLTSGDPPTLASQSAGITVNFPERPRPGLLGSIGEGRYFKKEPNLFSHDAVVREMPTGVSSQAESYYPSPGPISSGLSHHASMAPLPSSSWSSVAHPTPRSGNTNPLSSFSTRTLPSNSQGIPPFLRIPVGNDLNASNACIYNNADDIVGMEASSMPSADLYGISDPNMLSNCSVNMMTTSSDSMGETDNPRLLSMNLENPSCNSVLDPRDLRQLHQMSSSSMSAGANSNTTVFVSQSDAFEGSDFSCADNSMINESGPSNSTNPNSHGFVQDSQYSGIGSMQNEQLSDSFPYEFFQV
inactive: [1] 0.058 | [2] 0.048 | [3] 0.046 | [4] 0.037 | [5] 0.065

RRAGB (UniProt Q5VZM2)
Chain of UniProt Q5VZM2 (Q5VZM2 whole entry, looked up): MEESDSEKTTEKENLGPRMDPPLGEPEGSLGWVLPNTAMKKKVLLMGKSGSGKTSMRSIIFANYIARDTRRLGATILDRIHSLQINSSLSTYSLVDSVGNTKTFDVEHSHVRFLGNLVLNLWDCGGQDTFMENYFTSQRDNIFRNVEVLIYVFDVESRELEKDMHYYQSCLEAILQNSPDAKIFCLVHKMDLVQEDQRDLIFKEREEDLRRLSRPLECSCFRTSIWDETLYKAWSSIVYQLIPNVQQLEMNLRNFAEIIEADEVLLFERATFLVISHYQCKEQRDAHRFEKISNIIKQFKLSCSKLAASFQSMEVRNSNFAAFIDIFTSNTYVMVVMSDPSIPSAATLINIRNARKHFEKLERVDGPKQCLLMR
inactive: [1] 0.046 | [2] -0.028 | [3] -0.088 | [4] -0.01 | [5] 0.02

RPS6KA1 isoform 2 (UniProt Q15418)
inactive: [1] -0.059 | [2] 0.048 | [3] 0.051 | [4] -0.009 | [5] -0.018

RUFY1 (UniProt Q96T51)
inactive: [1] -0.006 | [2] -0.029 | [3] 0.041 | [4] 0.002 | [5] -0.028

RPP25L (UniProt Q8N5L8)
inactive: [1] 0.032 | [2] -0.018 | [3] 0.026 | [4] 0.143 | [5] 0.033

RPS5 (UniProt P46782)
inactive: [1] 0.049 | [2] -0.144 | [3] -0.214 | [4] 0.082 | [5] 0.001

SCD (UniProt O00767)
Chain of UniProt O00767 (O00767 whole entry, looked up): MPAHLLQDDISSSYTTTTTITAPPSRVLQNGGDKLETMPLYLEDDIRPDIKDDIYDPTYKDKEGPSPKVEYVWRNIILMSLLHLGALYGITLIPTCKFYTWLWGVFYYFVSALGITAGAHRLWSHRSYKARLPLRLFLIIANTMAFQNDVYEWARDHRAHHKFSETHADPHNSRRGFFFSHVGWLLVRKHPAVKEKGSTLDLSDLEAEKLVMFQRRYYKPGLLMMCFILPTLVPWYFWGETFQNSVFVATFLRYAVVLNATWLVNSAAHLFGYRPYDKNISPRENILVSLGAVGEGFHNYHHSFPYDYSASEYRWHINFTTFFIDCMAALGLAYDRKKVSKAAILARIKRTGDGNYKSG
inactive: [1] 0.011 | [2] -0.019 | [3] 0.012 | [4] 0.054 | [5] 0.027

RHOA (UniProt P61586)
Chain of UniProt P61586 (P61586 whole entry, looked up): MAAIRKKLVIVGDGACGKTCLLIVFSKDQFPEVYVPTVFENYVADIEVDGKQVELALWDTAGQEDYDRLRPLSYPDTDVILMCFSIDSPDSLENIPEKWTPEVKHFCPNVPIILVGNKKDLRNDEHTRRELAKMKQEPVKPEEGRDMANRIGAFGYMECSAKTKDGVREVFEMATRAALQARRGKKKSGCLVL
inactive: [1] 0.01 | [2] -0.058 | [3] -0.095 | [4] -0.041 | [5] 0.021

SETMAR (UniProt Q53H47)
inactive: [1] 0.001 | [2] 0.096 | [3] 0.033 | [4] -0.031 | [5] -0.02

RNF187 (UniProt Q5TA31)
Chain of UniProt Q5TA31 (Q5TA31 whole entry, looked up): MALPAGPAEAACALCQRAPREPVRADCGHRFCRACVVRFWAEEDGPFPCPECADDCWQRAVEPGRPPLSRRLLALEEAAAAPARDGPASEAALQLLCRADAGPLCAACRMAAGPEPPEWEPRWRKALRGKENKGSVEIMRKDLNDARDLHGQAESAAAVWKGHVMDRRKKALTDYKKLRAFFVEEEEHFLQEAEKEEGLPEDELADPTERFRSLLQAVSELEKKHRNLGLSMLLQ
inactive: [1] -0.047 | [2] 0.07 | [3] -0.033 | [4] -0.083 | [5] -0.033

SERINC3 (UniProt Q13530)
inactive: [1] -0.062 | [2] 0.045 | [3] 0.071 | [4] -0.062 | [5] 0.133

SLC12A9 (UniProt Q9BXP2)
Chain of UniProt Q9BXP2 (Q9BXP2 whole entry, looked up): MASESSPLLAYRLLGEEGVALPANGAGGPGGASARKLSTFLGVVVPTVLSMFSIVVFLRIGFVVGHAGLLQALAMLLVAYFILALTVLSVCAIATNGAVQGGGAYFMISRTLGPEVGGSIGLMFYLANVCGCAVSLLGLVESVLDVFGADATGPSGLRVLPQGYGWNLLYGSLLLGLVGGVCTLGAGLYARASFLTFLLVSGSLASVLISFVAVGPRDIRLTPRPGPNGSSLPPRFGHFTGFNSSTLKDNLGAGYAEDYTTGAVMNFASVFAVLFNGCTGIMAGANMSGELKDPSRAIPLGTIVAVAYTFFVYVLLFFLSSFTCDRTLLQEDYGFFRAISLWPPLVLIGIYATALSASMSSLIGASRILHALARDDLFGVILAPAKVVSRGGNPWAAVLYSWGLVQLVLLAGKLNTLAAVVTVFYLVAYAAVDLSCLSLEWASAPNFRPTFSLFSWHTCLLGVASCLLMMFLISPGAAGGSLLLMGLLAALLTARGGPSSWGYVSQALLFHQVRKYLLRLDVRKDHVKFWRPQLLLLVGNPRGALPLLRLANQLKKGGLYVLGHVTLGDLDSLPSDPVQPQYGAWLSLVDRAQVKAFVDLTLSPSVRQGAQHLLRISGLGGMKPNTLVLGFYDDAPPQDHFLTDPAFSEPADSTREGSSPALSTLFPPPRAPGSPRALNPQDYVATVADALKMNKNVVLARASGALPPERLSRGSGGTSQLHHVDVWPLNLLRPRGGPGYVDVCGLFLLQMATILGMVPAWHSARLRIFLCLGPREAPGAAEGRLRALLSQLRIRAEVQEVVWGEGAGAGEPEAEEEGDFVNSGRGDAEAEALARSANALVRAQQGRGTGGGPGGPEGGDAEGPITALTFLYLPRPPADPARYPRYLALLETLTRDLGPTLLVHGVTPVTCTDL
inactive: [1] 0.013 | [2] -0.002 | [3] 0.014 | [4] -0.035 | [5] 0.028

RSPRY1 (UniProt Q96DX4)
inactive: [1] -0.009 | [2] 0.024 | [3] 0.012 | [4] -0.026 | [5] 0.029

SEPTIN5 (UniProt G3XAH0)
inactive: [1] 0.002 | [2] -0.014 | [3] 0.061 | [4] -0.043 | [5] -0.031

RPS27A (UniProt P62979)
inactive: [1] 0.076 | [2] -0.111 | [3] -0.281 | [4] 0.108 | [5] -0.025

RECQL (UniProt P46063)
Chain of UniProt P46063 (P46063 whole entry, looked up): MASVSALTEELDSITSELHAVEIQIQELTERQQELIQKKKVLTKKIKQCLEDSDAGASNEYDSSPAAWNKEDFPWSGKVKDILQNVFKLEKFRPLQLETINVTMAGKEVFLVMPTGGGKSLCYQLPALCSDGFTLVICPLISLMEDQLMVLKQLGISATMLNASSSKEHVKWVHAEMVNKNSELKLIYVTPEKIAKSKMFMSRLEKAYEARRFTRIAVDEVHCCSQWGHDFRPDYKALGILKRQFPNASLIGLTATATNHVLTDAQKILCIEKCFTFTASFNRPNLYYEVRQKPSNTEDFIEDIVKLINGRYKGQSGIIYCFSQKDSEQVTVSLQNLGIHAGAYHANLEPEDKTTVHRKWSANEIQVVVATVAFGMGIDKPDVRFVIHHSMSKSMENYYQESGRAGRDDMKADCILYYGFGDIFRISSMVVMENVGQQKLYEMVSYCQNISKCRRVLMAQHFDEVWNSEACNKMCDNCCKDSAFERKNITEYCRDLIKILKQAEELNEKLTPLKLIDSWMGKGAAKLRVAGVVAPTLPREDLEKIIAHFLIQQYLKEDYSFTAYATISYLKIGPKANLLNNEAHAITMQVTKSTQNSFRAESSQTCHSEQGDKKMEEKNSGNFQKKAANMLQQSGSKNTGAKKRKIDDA
inactive: [1] -0.012 | [2] 0.087 | [3] 0.015 | [4] -0.029 | [5] -0.02

RPS4X (UniProt P62701)
inactive: [1] 0.105 | [2] -0.255 | [3] -0.232 | [4] 0.148 | [5] 0.001

RBM25 (UniProt P49756)
inactive: [1] -0.025 | [2] 0 | [3] 0.005 | [4] 0.051 | [5] 0.112

SGPL1 (UniProt O95470)
Chain of UniProt O95470 (O95470 whole entry, looked up): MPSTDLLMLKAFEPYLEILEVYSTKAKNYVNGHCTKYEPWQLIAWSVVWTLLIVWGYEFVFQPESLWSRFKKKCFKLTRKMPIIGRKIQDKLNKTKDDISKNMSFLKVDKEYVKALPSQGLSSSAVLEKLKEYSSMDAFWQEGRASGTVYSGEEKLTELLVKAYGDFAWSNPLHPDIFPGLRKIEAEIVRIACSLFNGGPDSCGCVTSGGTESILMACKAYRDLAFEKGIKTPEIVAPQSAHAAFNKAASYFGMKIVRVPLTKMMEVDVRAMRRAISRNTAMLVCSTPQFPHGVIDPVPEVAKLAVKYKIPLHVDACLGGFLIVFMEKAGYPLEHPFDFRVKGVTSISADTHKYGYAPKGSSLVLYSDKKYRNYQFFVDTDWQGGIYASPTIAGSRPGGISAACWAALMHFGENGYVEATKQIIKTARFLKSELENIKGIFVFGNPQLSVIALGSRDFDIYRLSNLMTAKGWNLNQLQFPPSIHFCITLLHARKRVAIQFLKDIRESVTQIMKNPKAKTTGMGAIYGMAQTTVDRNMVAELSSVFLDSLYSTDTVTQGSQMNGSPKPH
inactive: [1] 0.041 | [2] -0.014 | [3] 0.005 | [4] 0.049 | [5] -0.004

RPRD1B (UniProt Q9NQG5)
Chain of UniProt Q9NQG5 (Q9NQG5 whole entry, looked up): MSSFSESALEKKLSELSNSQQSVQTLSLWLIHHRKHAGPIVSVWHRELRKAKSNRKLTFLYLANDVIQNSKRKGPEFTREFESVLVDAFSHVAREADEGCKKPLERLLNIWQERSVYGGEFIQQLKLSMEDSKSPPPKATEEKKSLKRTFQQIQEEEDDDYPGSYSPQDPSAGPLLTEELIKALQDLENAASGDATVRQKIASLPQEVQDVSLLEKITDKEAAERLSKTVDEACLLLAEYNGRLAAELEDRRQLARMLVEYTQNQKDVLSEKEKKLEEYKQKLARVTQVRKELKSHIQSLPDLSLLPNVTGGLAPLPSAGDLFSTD
inactive: [1] -0.006 | [2] 0.06 | [3] 0.043 | [4] 0.009 | [5] 0.014

SCO2 (UniProt O43819)
Chain of UniProt O43819 (O43819 whole entry, looked up): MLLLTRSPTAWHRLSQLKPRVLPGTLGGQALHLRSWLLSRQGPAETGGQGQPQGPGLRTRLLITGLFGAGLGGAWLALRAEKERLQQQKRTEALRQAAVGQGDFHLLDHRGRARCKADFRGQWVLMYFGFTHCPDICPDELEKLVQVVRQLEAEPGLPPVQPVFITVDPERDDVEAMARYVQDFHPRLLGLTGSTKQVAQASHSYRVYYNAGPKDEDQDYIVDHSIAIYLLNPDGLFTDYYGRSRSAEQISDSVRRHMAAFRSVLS
inactive: [1] -0.03 | [2] -0.108 | [3] -0.041 | [4] -0.098 | [5] 0.023

RPA1 (UniProt P27694)
inactive: [1] -0.032 | [2] 0.025 | [3] 0.087 | [4] -0.047 | [5] 0.011

RDH11 (UniProt Q8TC12)
inactive: [1] 0.258 | [2] 0.06 | [3] 0.266 | [4] 0.115 | [5] -0.058

RALY (UniProt Q9UKM9)
Chain of UniProt Q9UKM9 (Q9UKM9 whole entry, looked up): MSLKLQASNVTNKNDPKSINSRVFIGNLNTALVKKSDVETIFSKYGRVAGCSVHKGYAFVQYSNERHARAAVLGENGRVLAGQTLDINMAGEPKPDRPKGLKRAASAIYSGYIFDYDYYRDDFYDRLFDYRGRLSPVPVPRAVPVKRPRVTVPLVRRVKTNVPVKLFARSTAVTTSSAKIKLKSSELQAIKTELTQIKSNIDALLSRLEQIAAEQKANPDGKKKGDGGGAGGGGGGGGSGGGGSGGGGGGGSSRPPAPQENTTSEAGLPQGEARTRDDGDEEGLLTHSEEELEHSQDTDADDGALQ
inactive: [1] 0.102 | [2] -0.379 | [3] -0.243 | [4] 0.031 | [5] 0.003

RPS15 (UniProt P62841)
inactive: [1] 0.126 | [2] -0.113 | [3] -0.02 | [4] 0.122 | [5] 0.106

SFXN5 (UniProt Q8TD22)
inactive: [1] -0.079 | [2] 0.024 | [3] -0.11 | [4] 0.007 | [5] -0.061
